Compounds with a hit are over-represented: about 11% of the library has one in this group of screens.
HEK cytotox: cytotoxic compounds in HEK 293 cells; Potency, µM (doses to about 115 µM), for the others: top-dose activity change, negative = cytotoxicity, hits mostly inhibitors; 6.6% of 94,000 active; AID 1345083; HEK 293 viability, ATP luminescence (CellTiter-Glo), 48-72 h; active = well fitted curve in the direction sought with a large enough effect; inconclusive = small, poorly fitted or top-dose-only effect, or another doubt; inactive = no such curve, though single readings can be large; an effect the other way counts as inactive or inconclusive; also: % is scaled to controls: 0 for no effect and ±100 for the full control effect; nearly all actives have a fitted effect of over 60% in size
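Read-out: CellTiter-Glo ATP luminescence. Cells: HEK 293, 250 cells/well. Exposure: 48 or 72 hr, 37 degree Celsius.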
FLuc inh: inhibitors of firefly (Photinus pyralis) luciferase; 2.5% of 76,000 active; Potency, µM (doses to about 115 µM), hits mostly inhibitors; purified P. pyralis luciferase, luminescence, biochemical; active = well fitted curve in the direction sought with a large enough effect; inconclusive = small, poorly fitted or top-dose-only effect, or another doubt; inactive = no such curve, though single readings can be large; an effect the other way counts as inactive or inconclusive; also: % is scaled to controls: 0 for no effect and ±100 for the full control effect; nearly all actives have a fitted effect of over 65% in size
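FLuc 10nM, D-luciferin 10uM, ATP 10uM, Mg acetate 10mM, Tris acetate pH 7.5, Tween/BSA; cpd qHTS; enzyme added last; CCD luminescence.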
hNpr1 antagonist: human Npr1 receptor antagonism; 1.6% of 76,000 active; HEK293 hNpr1 GloSensor cGMP, ANP-stimulated luminescence; Potency, µM (highest dose often 46.3 µM), for inactives: top-dose activity change, negative = inhibition, usual class: inhibitors; P16066; also: % is scaled to controls: 0 for no effect and ±100 for the full control effect; nearly all actives have a fitted effect of over 60% in size
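Compound pre-incubated 30 min at room temperature on GloSensor-loaded HEK293 cells stably carrying hNpr1 and the pGS-40F cGMP biosensor. Stimulation uses hNppA at 0.1 nM final; luminescence is taken at baseline and 20 min post-agonist.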
NIH3T3 tox: cytotoxic compounds in NIH 3T3 cells | NIH 3T3 viability, CellTiter-Glo ATP luminescence, 48-72 h | 4.3% of 94,000 active | Potency, µM (top dose mostly 96.7 µM), for the others: at the top dose activity change, negative = cytotoxicity, most hits filed as inhibitors | AID 1345082; active = well fitted curve in the direction sought with a large enough effect; inconclusive = small, poorly fitted or top-dose-only effect, or another doubt; inactive = no such curve, though single readings can be large; an effect the other way counts as inactive or inconclusive; also: % is scaled to controls: 0 for no effect and ±100 for the full control effect; nearly all actives have a fitted effect of over 55% in size
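First NIH 3T3 cells are plated at 400 cells/well; next compound is pinned in; then plates incubate 48 or 72 hr at 37 °C; finally CellTiter-Glo is added and luminescence read after 10 min.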
Npr1 antag conf: confirmation of human Npr1 natriuretic peptide receptor antagonists | shares compounds with hNpr1 antagonist | HEK293 hNpr1 cGMP GloSensor luminescence, ANP-stimulated | Potency, µM (titrated, usually from 57.6 µM), for the others: at the top dose activity change, negative = inhibition, most hits filed as inhibitors | 76% of 1,400 active | AID 1347044; also: nearly all actives have a fitted effect of over 70% in size
NPR2 antag: hNpr2 antagonism, selectivity versus Npr1 | HEK293 hNpr2 GloSensor cGMP luminescence, CNP-stimulated | 67% of 1,400 active | Potency, µM (titrated, usually from 57.6 µM), inactives show at the top dose activity change, negative = inhibition, usual class: inhibitors | shares compounds with hNpr1 antagonist; also: nearly all actives have a fitted effect of over 70% in size
Target sequence (P20594 whole entry, looked up): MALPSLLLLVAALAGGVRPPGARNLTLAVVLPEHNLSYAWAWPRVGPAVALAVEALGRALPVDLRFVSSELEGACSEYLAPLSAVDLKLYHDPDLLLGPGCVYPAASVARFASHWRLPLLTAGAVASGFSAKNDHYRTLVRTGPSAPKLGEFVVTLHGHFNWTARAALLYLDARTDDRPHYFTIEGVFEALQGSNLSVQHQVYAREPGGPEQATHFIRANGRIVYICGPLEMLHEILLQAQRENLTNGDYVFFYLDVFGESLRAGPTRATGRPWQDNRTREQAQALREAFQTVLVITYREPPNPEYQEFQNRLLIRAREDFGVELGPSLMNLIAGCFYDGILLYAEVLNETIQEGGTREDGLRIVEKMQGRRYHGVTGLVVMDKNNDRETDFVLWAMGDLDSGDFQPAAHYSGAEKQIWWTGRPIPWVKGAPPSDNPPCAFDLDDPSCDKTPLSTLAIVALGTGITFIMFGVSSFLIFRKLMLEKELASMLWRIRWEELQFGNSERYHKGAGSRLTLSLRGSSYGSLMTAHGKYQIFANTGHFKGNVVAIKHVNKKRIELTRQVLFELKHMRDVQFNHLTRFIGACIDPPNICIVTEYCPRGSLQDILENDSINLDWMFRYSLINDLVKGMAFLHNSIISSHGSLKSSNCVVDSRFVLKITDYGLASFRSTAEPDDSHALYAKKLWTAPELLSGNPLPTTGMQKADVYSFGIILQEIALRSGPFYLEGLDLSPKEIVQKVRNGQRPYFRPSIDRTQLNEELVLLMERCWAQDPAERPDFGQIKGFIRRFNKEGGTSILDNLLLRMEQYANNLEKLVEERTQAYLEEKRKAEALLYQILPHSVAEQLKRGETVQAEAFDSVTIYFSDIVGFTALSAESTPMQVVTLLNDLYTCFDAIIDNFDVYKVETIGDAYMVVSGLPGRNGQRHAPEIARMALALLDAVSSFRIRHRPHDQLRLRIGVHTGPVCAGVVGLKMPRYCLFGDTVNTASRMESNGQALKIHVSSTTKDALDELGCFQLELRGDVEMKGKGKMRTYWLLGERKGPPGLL
FLuc inh counter: inhibits firefly luciferase, false Npr1 antagonist flag. shares compounds with hNpr1 antagonist. purified FLuc enzyme, luminescence, Km substrate. Potency, µM (doses to about 57.6 µM), inactives show top-dose activity change, negative = inhibition, usual class: inhibitors. 0.7% of 1,400 active. AID 1347047; active = well fitted curve in the direction sought with a large enough effect; inconclusive = small, poorly fitted or top-dose-only effect, or another doubt; inactive = no such curve, though single readings can be large; an effect the other way counts as inactive or inconclusive; also: 0% is about no effect
GloSensor cGMP: reduces cGMP signal in GloSensor control cells | shares compounds with hNpr1 antagonist | HEK293 GloSensor cGMP, SNP-stimulated, luminescence | Potency, µM (highest dose often 57.6 µM), for inactives: top-dose activity change, negative = inhibition, hits mostly inhibitors | 69% of 1,400 active; also: % is scaled to controls: 0 for no effect and ±100 for the full control effect; nearly all actives have a fitted effect of over 70% in size
Numbers without * were called inactive; i = inactive; u = inconclusive; x = not tested or not shown; [ ] = another dose, or the depositor's remark. Unless noted, calls follow the shape of the full dose curve. Potency is read from the fitted curve at half-maximal effect.

SMILES	HEK cytotox	FLuc inh	hNpr1 antagonist	NIH3T3 tox	Npr1 antag conf	NPR2 antag	FLuc inh counter	GloSensor cGMP
Cc1nn2c(c1-c1ccccc1-c1ccccc1)N(Cc1ccc(OCC(=O)O)cc1)CCC2	u	i	-25.0%	u	x	x	x	x
Cc1cccc(CN2CCCn3nc(C)c(-c4ccccc4-c4ccccc4)c32)n1	u	i	15.8µM*	12.6µM*	11.1µM*	28µM*	-1.6%[86.2 µM]	7.89µM*
CC(C)N1C[C@H](C(=O)NCCOc2ccccc2)[C@H](C(=O)O)C1	-17.3%	u	-23.1%	-12.1%	x	x	x	x
c1ccc(NCCn2cc(C3CCCNC3)nn2)cc1 (stereo not drawn)	i	i	0.0%	i	x	x	x	x
CCC(C)NC(=O)C(NC(=O)c1ccc(C)cc1)C1CCN(C(=O)c2cccc(F)c2)CC1 (stereo not drawn)	-22.1%	i	3.7%	-7.9%	x	x	x	x
O=C(Nc1ccc2cn[nH]c2c1)c1ccc2c(c1)OCCN(c1ccccc1)C2	44.7µM*	i	u	39.8µM*	35.3µM*	u	-18.4%[86.2 µM]	35.3µM*
O=C1Cc2c(-c3ccc(Oc4ccccc4)cc3)n[nH]c2CN1Cc1ccccc1F	u	i	-8.5%[70.6 µM]	u	x	x	x	x
COc1ccc(C2=NOC3(CCN([S+](=O)([O-])c4cccc(C(F)(F)F)c4)C3)C2)cc1 (stereo not drawn)	u	i	15.8µM*	u	u	30.6µM*	3.6%	u
Cc1noc(C2CC3(CCN(C(=O)CCCc4c[nH]c5ccccc45)CC3)CN2C)n1 (stereo not drawn)	u	i	-17.6%	-31.9%	x	x	x	x
Cn1ccnc1C(=O)N1CCC(N2C(=O)C3(CCCC3)C2c2ccccc2)CC1 (stereo not drawn)	-8.3%	i	0.5%	u	x	x	x	x
CC(O)CNS(=O)(=O)c1cccc(C(=O)Nc2cccc3c2CCC3)c1 (stereo not drawn)	-1.4%	i	7.2%	-26.3%	x	x	x	x
CN1c2cc(C(=O)Nc3ccc(C(F)(F)F)cc3)ccc2C(=O)N2CCCCCC21 (stereo not drawn)	u	u	-21.8%	u	x	x	x	x
Cn1ccc(C(=O)N2CCC3(CC2)OC(=O)N(Cc2ccccc2F)C3(C)c2ccccc2)n1 (stereo not drawn)	-10.8%	i	-1.1%	u	x	x	x	x
O=C1NN=C(c2cccnc2)C12CCN([S+](=O)([O-])c1cccc(C(F)(F)F)c1)CC2	u	i	u	u	21.7µM*	21.7µM*	1.7%	24.3µM*
O=C(c1cc(F)ccc1Cl)N1CCC(Cc2nc(-c3ccccc3)no2)CC1	50.1µM*	i	11.2µM*	u	13.7µM*	15.3µM*	-12.5%	12.2µM*
Cc1nn(-c2ccc(F)cc2)c(Oc2ccc(F)cc2F)c1CCC(=O)N1CCSCC1	u	i	-18.5%	u	x	x	x	x
CC(C)c1ccc(NC(=O)CN2C(=O)NC(c3ccccc3Cl)C3=C2COC3=O)cc1 (stereo not drawn)	u	u	-11.5%	u	x	x	x	x
CC(C)Cc1ccc(S(=O)(=O)N(C)CC2CCOCC2)cc1	u	i	10µM*	-27.8%	15.3µM*	13.7µM*	-0.1%	10.9µM*
Cn1c([C@H]2CCN(Cc3cccc(C#N)c3)C2)nc2ccccc21	u	i	-5.2%[70.6 µM]	u	x	x	x	x
Cc1ccc(C(=O)N[C@H]2CO[C@H]3[C@@H]2OC[C@@H]3n2nnnc2Oc2ccccc2)cc1	u	i	8.91µM*	u	11.1µM*	15.7µM*	1.3%[86.2 µM]	9.94µM*
COc1ccccc1-n1c(=O)c(C(=O)N2CCN(C(=O)c3ccccc3F)CC2)nc2cccnc21	i	x	x	i	x	x	x	x
Cn1ncc2c(C(=O)NCc3cccc(F)c3)cc(-c3ccc([S+](C)(=O)[O-])cc3)nc21	i	x	x	i	x	x	x	x
CC(C)N[C@H]1CC(C)(C)[C@@H]2C[C@@](C)(O)CC[C@]12CCC(=O)NCCc1c[nH]c2ccccc12	u	i	-0.2%	u	x	x	x	x
O=C(c1cc(F)ccc1F)N1CCC2(CC1)N=C(c1ccc(Cl)cc1)NO2	u	i	15.8µM*	u	24.3µM*	21.7µM*	-2.5%	24.3µM*
Cc1noc2c(NCCc3ccccn3)cc(-c3ccccc3)nc12	u	i	-2.1%[70.6 µM]	u	x	x	x	x
SMILES	HEK cytotox	FLuc inh	hNpr1 antagonist	NIH3T3 tox	Npr1 antag conf	NPR2 antag	FLuc inh counter	GloSensor cGMP
CCCn1ncc(N2CCC(C(=O)N(CCc3ccncc3)CC3CCCO3)CC2)cc1=O (stereo not drawn)	-11.3%	x	x	-0.4%	x	x	x	x
Cc1ccccc1CC(=O)N1CCN(C(=O)c2nnn3c2COC(c2ccccc2)C3)CC1 (stereo not drawn)	-18.7%	i	-0.5%	-5.1%	x	x	x	x
O=C(NCc1cccs1)C1CCCN1C(=O)c1cccc(-c2cccnc2)c1 (stereo not drawn)	-26.1%	x	x	-12.0%	x	x	x	x
CCOc1ccccc1C(=O)N1CCC(Cc2nc(-c3ccc(OC)cc3)no2)CC1	u	i	11.2µM*	u	24.3µM*	21.7µM*	0.9%	24.3µM*
O=C1Nc2ccccc2NC12CCN(Cc1c(F)cccc1Cl)CC2	u	i	-15.9%	u	x	x	x	x
O=C(Nc1ccc(Oc2ccccc2)cc1)O[C@@H]1CO[C@H]2[C@@H]1OC[C@@H]2NS(=O)(=O)c1ccc(Cl)cc1	35.5µM*	i	u	31.6µM*	10.9µM*	12.2µM*	-12.7%	9.68µM*
Cc1cccc(CN2CCNc3cnc(-c4ccccc4)cc3C2)c1	u	i	-25.5%[70.6 µM]	u	x	x	x	x
O=C(c1cccnc1)N1CCCC2(CN[S+](=O)([O-])c3cccnc3N2)C1 (stereo not drawn)	-1.7%	x	x	-5.7%	x	x	x	x
CN1CCN(Cc2ccc(Nc3cnc4ccc(N5CCOCC5)nn34)cc2)CC1	u	i	-1.1%[70.6 µM]	-31.1%[138 µM]	x	x	x	x
CN1C(=O)CCCCC1C(=O)NCc1cccc(F)c1 (stereo not drawn)	-1.1%	i	1.0%	i	x	x	x	x
Cc1ccc(C(=O)N2CCC3(CC2)CC(N(Cc2ccccc2)C2CC2)CCO3)cc1F (stereo not drawn)	44.7µM*	i	11.2µM*	u	24.3µM*	u	-3.0%	27.3µM*
O=C(NCC1CCOCC1)[C@@H]1C[C@@H](c2ccc(F)cc2)N(CCOc2ccccc2)C1	u	i	-29.7%[70.6 µM]	u	x	x	x	x
CCN1C(=O)CCN(Cc2ccc(F)c(F)c2)CC12CCOCC2	-25.8%	x	x	-20.2%	x	x	x	x
